# Source: the supplement of paper PMC4709259
# Where a name gives a salt, the structure may show the parent alone. ± gives the standard deviation.
# Tests used:
# Jurkat [1] = experiment: mean cell size (FSC-A) relative to DMSO control (fraction of control); higher = larger cells; details: 48 h
# Summary of the method: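 Jurkat cells at 600 cells/µl were incubated for 1 h and then treated for 48h with the Enzo Screen-Well FDA Approved Drug Library v2.0 at 25µM, with DMSO at 0.9% (v/v) final. Compounds that reduced counts below 20% of controls were retested in 10-fold dilutions down to 25nM. Cell count and mean cell size, taken as forward scatter area, were measured by flow cytometry relative to solvent-only controls. Each plate carried 6-12 controls, and values are means of 3 biological replicates.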
# Jurkat [2] = experiment: cell count relative to DMSO control (fraction of control); higher = more cells (less growth inhibition); details: 48 h
SMILES,mean cell size (Jurkat [1]),cell count (Jurkat [2])
CC(=O)Oc1ccccc1C(=O)O [Aspirin (Acetylsalicylic Acid)] (concentration: 25 µM),0.9355 ± 0.0074,0.97 ± 0.082
CCCc1cc(=O)[nH]c(=S)[nH]1 [Propylthiouracil] (concentration: 25 µM),1.02 ± 0.048,0.981 ± 0.1
Nc1nc2c(ncn2COC(CO)CO)c(=O)[nH]1 [Ganciclovir] (concentration: 25 µM),1.022 ± 0.0079,0.51 ± 0.1
Cc1ccnc2c1NC(=O)c1cccnc1N2C1CC1 [Nevirapine] (concentration: 25 µM),0.924 ± 0.051,0.476 ± 0.11
COC(=O)[C@H](c1ccccc1Cl)N1CCc2sccc2C1 [Clopidogrel Hydrogen Sulfate] (concentration: 25 µM),0.981 ± 0.051,0.942 ± 0.095
CC(=O)CC(c1ccccc1)c1c(O)c2ccccc2oc1=O (stereo not drawn) [Warfarin·Na] (concentration: 25 µM),1.04 ± 0.051,0.708 ± 0.045
S=c1[nH]cnc2nc[nH]c12 [Mercaptopurine Hydrate] (concentration: 25 µM),1.08 ± 0.047,0.792 ± 0.1
CCC(=O)O[C@]1(C(=O)CCl)[C@@H](C)C[C@H]2[C@@H]3C[C@H](F)C4=CC(=O)C=C[C@]4(C)[C@@]3(F)[C@@H](O)C[C@@]21C [Halobetasol Propionate] (concentration: 25 µM),0.971 ± 0.034,0.883 ± 0.12
Cc1ccc(O)c([C@H](CCN(C(C)C)C(C)C)c2ccccc2)c1 [Tolterodine Tartrate] (concentration: 25 µM),0.935 ± 0.022,1.14 ± 0.059
Clc1ccc(C(Cn2ccnc2)OCc2csc3c(Cl)cccc23)c(Cl)c1 (stereo not drawn) [Sertaconazole] (concentration: 25 µM),1.04 ± 0.05,0.801 ± 0.11
CCOc1ccccc1OCCN[C@H](C)Cc1ccc(OC)c(S(N)(=O)=O)c1 [Tamsulosin·HCl] (concentration: 25 µM),0.988 ± 0.037,0.808 ± 0.079
O=c1[nH]cc(F)c(=O)[nH]1 [Fluorouracil (5-Fluorouracil)] (concentration: 25 µM),1.12 ± 0.037,0.379 ± 0.023
CCc1c2c(nc3ccc(OC(=O)N4CCC(N5CCCCC5)CC4)cc13)-c1cc3c(c(=O)n1C2)COC(=O)[C@]3(O)CC [Irinotecan·HCl] (concentration: 250 nM),1.05 ± 0.038,0.414 ± 0.034
NCCc1ccc(O)c(O)c1 [Dopamine·HCl] (concentration: 25 µM),0.951 ± 0.029,0.909 ± 0.097
CC(C)(C)NCC(O)COc1cccc2c1CC(O)C(O)C2 (stereo not drawn) [Nadolol] (concentration: 25 µM),0.928 ± 0.041,0.487 ± 0.059
CC(C(=O)O)c1cccc(Oc2ccccc2)c1 (stereo not drawn) [Fenoprofen Calcium] (concentration: 25 µM),0.901 ± 0.05,0.314 ± 0.15
COc1cccc2c1C(=O)c1c(O)c3c(c(O)c1C2=O)C[C@@](O)(C(=O)CO)C[C@@H]3O[C@H]1C[C@H](N)[C@H](O)[C@H](C)O1 [Doxorubicin·HCl] (concentration: 250 nM),1.47 ± 0.048,0.234 ± 0.035
CCCN(CCC)S(=O)(=O)c1ccc(C(=O)O)cc1 [Probenecid] (concentration: 25 µM),0.993 ± 0.012,0.595 ± 0.13
C[C@](N)(Cc1ccc(O)c(O)c1)C(=O)O [Methyldopa Sesquihydrate (L-Α-Methyl-Dopa Sesquihyrate)] (concentration: 25 µM),0.958 ± 0.027,0.834 ± 0.052
CN1C2CCCC1CC(NC(=O)c1nn(C)c3ccccc13)C2 (stereo not drawn) [Granisetron·HCl] (concentration: 25 µM),0.9687 ± 0.004,0.899 ± 0.037
COCC1=C(C(=O)OC(C)OC(=O)OC(C)C)N2C(=O)[C@@H](NC(=O)/C(=N\OC)c3csc(N)n3)[C@H]2SC1 (stereo partly drawn) [Cefpodoxime Proxetil] (concentration: 25 µM),0.94 ± 0.021,0.872 ± 0.045
CC1=Nc2ccc(Cl)cc2S(=O)(=O)N1 [Diazoxide] (concentration: 25 µM),1.01 ± 0.064,0.916 ± 0.04
CC[C@H]1OC(=O)[C@H](C)[C@@H](O[C@H]2C[C@@](C)(OC)[C@@H](O)[C@H](C)O2)[C@H](C)[C@@H](O[C@@H]2O[C@H](C)C[C@H](N(C)C)[C@H]2O)[C@](C)(O)C[C@@H](C)CN(C)[C@H](C)[C@@H](O)[C@]1(C)O [Azithromycin] (concentration: 25 µM),0.948 ± 0.027,0.628 ± 0.078
CCOC(=O)[C@H](CCc1ccccc1)N[C@@H](C)C(=O)N1CCC[C@H]1C(=O)O [Enalapril] (concentration: 25 µM),1.01 ± 0.029,0.733 ± 0.042
